Bioassay records deposited in PubChem BioAssay by NMMLSC.
In the library only some 0.92% were active in any assay of this set; here they are far more common.
LAP4 TOR yeast: yeast TOR pathway LAP4-GFP modulation; S. cerevisiae LAP4-GFP multiplex, flow cytometry GFP, 3 h; median GFP as percent of DMSO wells; hit rate 0.34% among 320,000; GFP response vs DMSO, % at 10 µM;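 active = GFP response vs DMSO above a set limit, about the screen mean plus 3 SD, cut at about 150% in these data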
RPL19A TOR yeast: alters RPL19A-GFP fluorescence in TOR pathway yeast screen; S. cerevisiae RPL19A-GFP strain, flow cytometry, 3 h; active compounds read low; percent response vs DMSO, % at 10 µM; hit rate 0.3% among 330,000;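 active = percent response vs DMSO below 50%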;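 note: median channel GFP fluorescence of the barcoded RPL19A-GFP strain; ratio of sample median GFP to plate DMSO average so 100% = DMSO; lower means less RPL19A-GFP as with rapamycin TOR inhibition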
CIT2-GFP yeast: alters CIT2-GFP fluorescence in TOR pathway yeast screen; GFP response vs DMSO, % at 10 µM; hit rate 0.065% among 320,000; S. cerevisiae CIT2-GFP strain, flow cytometry, 3 h; 100 means same as DMSO wells; AID 2029;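 active = GFP response relative to DMSO above a set limit, near the screen mean plus 3 SD, cut at about 150% in these data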;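 note: ratio of well median GFP fluorescence to mean of DMSO wells on the plate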
AGP1 TOR yeast: modulators of TOR pathway AGP1-GFP in S. cerevisiae. GFP response vs DMSO, % at 10 µM. hit rate 0.02% among 320,000. S. cerevisiae AGP1-GFP multiplex flow cytometry, 3 h; GFP as percent of DMSO wells;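 active = GFP response relative to DMSO above a set limit, near screen average plus 3 SD, cut at about 150% in these data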;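 note: median GFP channel fluorescence of the gated AGP1 strain per well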
MEP2-GFP yeast: alters MEP2-GFP fluorescence in TOR pathway yeast screen | hit rate 0.51% among 330,000 | S. cerevisiae MEP2-GFP strain, flow cytometry GFP, 3 h; 100% = DMSO control level | GFP response vs DMSO, % at 10 µM | AID 2016;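 active = GFP response versus DMSO above a set limit, roughly screen mean plus 3 SD, cut at about 180% in these data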;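 note: median GFP fluorescence of the barcode-gated MEP2-GFP cells per well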
LAP4 cherry2: yeast LAP4-GFP modulation, second cherry pick | AID 2621 | S. cerevisiae LAP4-GFP strain, flow cytometry GFP, 3 h | hit rate 20% among 590 | GFP response vs DMSO, % at 10 µM | shares compounds with LAP4 TOR yeast;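 active = GFP signal as percent of the solvent control above about 150%, meaning raised reporter expression, limit read from the data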;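 note: ratio of well median GFP fluorescence to plate DMSO mean so 100% = DMSO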
MEP2-GFP pick2: reconfirmed MEP2-GFP TOR pathway modulator in yeast. shares compounds with LAP4 TOR yeast. S. cerevisiae MEP2-GFP strain, flow cytometry GFP, 3 h. GFP response vs DMSO, % at 10 µM. hit rate 10% among 590;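 active = GFP signal above 150% of the solvent control wells, that is a rise of more than half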;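 note: median channel GFP fluorescence of all gated yeast cells per well; ratio of median GFP to plate DMSO average so 100% = DMSO level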
RPL19A-GFP pick2: yeast RPL19A-GFP TOR reporter modulation, second cherry pick. shares compounds with LAP4 TOR yeast. hit rate 3% among 590. GFP response vs DMSO, % at 10 µM. S. cerevisiae RPL19A-GFP strain, flow cytometry GFP, 3 h; active compounds read low; 100% means same as DMSO wells;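 active = under 65% GFP response relative to DMSO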;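 note: median GFP channel fluorescence per well over the all cells gate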
CIT2 GFP CP2: reconfirmed modulator of CIT2-GFP TOR reporter in yeast. shares compounds with LAP4 TOR yeast. S. cerevisiae CIT2-GFP strain, flow cytometry GFP, 3 h; DMSO control wells read 100%. GFP response vs DMSO, % at 10 µM. hit rate 8% among 590. AID 2624;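 active = GFP response vs DMSO above about 150%, limit read from the data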;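 note: median green fluorescence per well over all gated yeast cells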
AGP1 GFP CP2: yeast AGP1-GFP TOR reporter modulation, second cherry pick | percent response vs DMSO, % at 10 µM | shares compounds with LAP4 TOR yeast | 590 tested, under 10 active | S. cerevisiae AGP1-GFP strain, flow cytometry GFP, 3 h | AID 2643;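 active = over 150 percent of DMSO response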;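 note: median GFP channel fluorescence over all cells without mother daughter split; sample median GFP divided by mean DMSO control so 100% equals DMSO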
Yeast autofluor: compound is autofluorescent in yeast s288c cells | shares compounds with LAP4 TOR yeast | S. cerevisiae s288c, 520 nm autofluorescence, flow cytometry, 3 h; active compounds read high; zero means same as solvent-only cells | fluorescence change (kMESF span) at 33 µM | 610 tested, under 10 active | AID 2757;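 active = fluorescence span over the dose series, or activity score, above about 33, limit read from the data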
Numbers without * were called inactive; . = no result shown.

SMILES | LAP4 TOR yeast | RPL19A TOR yeast | CIT2-GFP yeast | AGP1 TOR yeast | MEP2-GFP yeast | LAP4 cherry2 | MEP2-GFP pick2 | RPL19A-GFP pick2 | CIT2 GFP CP2 | AGP1 GFP CP2 | Yeast autofluor
Cc1ccc2[nH]c(C)c(/C=C/c3cc[n+](C)cc3)c2c1 | 209* | 124 | 224* | 110 | 344* | . | . | . | . | . | 17
COc1ccccc1NC(=O)CC(=O)Nc1ccccc1OC | 89 | 103 | 100 | 97 | 101 | . | . | . | . | . | .
O=C(O)Cn1c(=O)c2c(c3ccccc31)CCC2 | 100 | 95 | 113 | 95 | 881* | 98 | 101 | 101 | 107 | 99 | .
COc1ccc([C@]2(C(C)C)ON(c3ccccc3C(F)(F)F)C2=O)cc1 | 107 | 96 | 92 | 94 | 95 | 114 | 106 | 101 | 114 | 108 | -0.1
C#CCOCCOCCOCCNc1nc(N2CCN(C(=O)CCCCCCCCCCNC(=O)Cn3cc(CCCCCN)nn3)CC2)nc(N2CCN(C(=O)CCCCCCCCCCNC(=O)Cn3cc(CCCCCN)nn3)CC2)n1 | 152* | 85 | 73 | 78 | 86 | 114 | 131 | 95 | 106 | 106 | .
CSc1ccc(/C=C/C(=O)c2c(O)cc(C)oc2=O)cc1 | 110 | 103 | 99 | 97 | 103 | . | . | . | . | . | .
O=C(NC1=NCCS1)c1cccc(F)c1 | 102 | 100 | 100 | 96 | 101 | . | . | . | . | . | .
CC(=O)NN1C(=O)/C(=C/c2ccc(Br)o2)SC1=S | 120 | 105 | 135 | 104 | 187* | . | . | . | . | . | 11
Cc1ccc(CCNC(=O)Cc2ccc(NC3=NC4CS(=O)(=O)CC4S3)cc2)cc1 (stereo unspecified) | 104 | 103 | 103 | 108 | 107 | . | . | . | . | . | .
Fc1ccc(NC(=S)Nc2ccc3nccnc3c2)cc1 | 171* | 66 | 72 | 40 | 93 | 103 | 100 | 101 | 104 | 98 | .
Cc1cccc(NC(=O)CN(CC2CCCO2)C(=O)c2oc3ccccc3c2C)c1C (stereo unspecified) | 103 | 99 | 99 | 107 | 104 | . | . | . | . | . | .
CC[C@]1(c2ccccc2OC)ON(c2ccccc2C(F)(F)F)C1=O | 118 | 93 | 85 | 81 | 100 | 150 | 120 | 103 | 118 | 110 | 0
Cc1ccc(Nc2ccc(C(=O)O)cc2N)cc1 | 103 | 100 | 101 | 100 | 107 | . | . | . | . | . | .
O=S(=O)(NC1CC(NS(=O)(=O)OCC(Cl)(Cl)Cl)C2CCCCC12)OCC(Cl)(Cl)Cl (stereo unspecified) | 99 | 93 | 72 | 81 | 86 | . | . | . | . | . | .
Cc1cc(=O)oc2cc(Oc3ccc([N+](=O)[O-])cc3C(F)(F)F)ccc12 | 99 | 96 | 94 | 96 | 102 | 105 | 105 | 98 | 99 | 103 | 0.11
CCN(c1ccccc1)S(=O)(=O)c1ccc(OC)c(NC(=O)c2cccs2)c1 | 100 | 97 | 93 | 99 | 93 | . | . | . | . | . | .
CN(O)/C=c1/ccc2c(n1)C(=O)C=CC=2 | 275* | 90 | 116 | 87 | 98 | . | . | . | . | . | 0.21
CCC(C)/C(C)=N/NC(=O)c1ccc(COc2ccc(Cl)c(C)c2)cc1 (stereo unspecified) | 206* | 85 | 64 | 99 | 135 | 142 | 175* | 107 | 127 | 115 | 1.9
COc1ccccc1C(=O)O[C@H]1[C@H](Cc2ccccc2)NS(=O)(=O)[C@H]2C[C@@H]3C=C[C@]12O3 | 100 | 94 | 99 | 100 | 85 | . | . | . | . | . | .
CC(=O)c1c(C)[nH]c(C(=O)COC(=O)c2ccc(C)s2)c1C | 153* | 118 | 120 | 124 | 131 | 99 | 105 | 101 | 98 | 100 | .
Cc1cc(C)c(C)c(S(=O)(=O)ON2C(=O)c3ccccc3C2=O)c1C | 248* | 99 | 82 | 69 | 92 | . | . | . | . | . | 0.81
O=C1C=C(c2ccc3ncccc3c2)C[C@@H](c2ccc(Cl)cc2)C1 | 151* | 93 | 77 | 89 | 94 | 111 | 98 | 93 | 85 | 97 | .
Cc1cc(NC(=O)CSc2nnc(Nc3ccccc3)s2)no1 | 99 | 100 | 101 | 102 | 102 | . | . | . | . | . | .
CC(NC(=O)c1ccco1)C(=O)N1CCCCC1 (stereo unspecified) | 91 | 100 | 150* | 113 | 110 | 100 | 103 | 101 | 100 | 98 | .
NC(=O)C1CCN(C(=O)c2cc(Cl)c3c(c2)OCCO3)CC1 | 183* | 83 | 71 | 99 | 95 | 99 | 98 | 101 | 106 | 100 | .
SMILES | LAP4 TOR yeast | RPL19A TOR yeast | CIT2-GFP yeast | AGP1 TOR yeast | MEP2-GFP yeast | LAP4 cherry2 | MEP2-GFP pick2 | RPL19A-GFP pick2 | CIT2 GFP CP2 | AGP1 GFP CP2 | Yeast autofluor
Cc1ccc(S(=O)(=O)NCCC(=O)NCc2cccnc2)cc1 | 104 | 100 | 97 | 99 | 97 | . | . | . | . | . | .
Cc1cc(=O)c(C(=O)O)nn1-c1ccccc1C(F)(F)F | 96 | 107 | 105 | 109 | 106 | . | . | . | . | . | .
CN(C)/C=C/C(=O)c1cnc(-c2ccc(Cl)cc2)s1 | 105 | 94 | 92 | 32 | 102 | . | . | . | . | . | .
CC(C)Cn1c(=O)c(C(=O)Nc2ccncc2)c(O)c2ccccc21 | 103 | 48* | 59 | 48 | 93 | . | . | . | . | . | 2
Cc1ccc(S(=O)(=O)Cc2cc(F)c([N+](=O)[O-])cc2[N+](=O)[O-])cc1 | 172* | 92 | 83 | 51 | 121 | . | . | . | . | . | 23
O=C1CC(c2ccccc2)c2cc(O)ccc2O1 (stereo unspecified) | 101 | 104 | 108 | 101 | 103 | . | . | . | . | . | .
Clc1cnc(N/N=C/c2cccs2)c(Cl)c1 | 158* | 99 | 92 | 83 | 98 | . | . | . | . | . | 0.41
